# Shown are actives, neighbours in structure and some others; about 2.6% of the full set was active somewhere.
# eIF4H FP inh = inhibitors of RNA binding by human eIF4H; Q15056; eIF4H fluorescence polarization binding assay; inhibition, % at 35 µM; 290,000 tested, 0.94% active;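 also: calls also rest on retests at 20 µM and on dose response follow-up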
# ABCB6 inh MLPCN = human ABCB6 transporter inhibition | K562-ABCB6 porphyrin accumulation, flow cytometry, 1 h; hits give low values | fluorescence ratio to DMSO, % at 10 µM | 360,000 tested, 0.19% active | AID 602162;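 active = fluorescence ratio to DMSO below 75%, the collection mean minus 3 SD; inconclusive = too few cells collected in the well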;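 also: signal is porphyrin accumulated inside mitochondria; 100% equals median channel fluorescence of DMSO control wells; lower ratio means ABCB6 inhibition with less porphyrin fluorescence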
# PHOSPHO1 inh = inhibitors of human PHOSPHO1 phosphatase. Q8TCT1. recombinant PHOSPHO1, absorbance phosphatase assay. inhibition, % at 13.3 µM. 290,000 tested, 1.1% active. AID 1565; in the data active = inhibition above about 60%
# Target sequence (Q8TCT1 whole entry, looked up): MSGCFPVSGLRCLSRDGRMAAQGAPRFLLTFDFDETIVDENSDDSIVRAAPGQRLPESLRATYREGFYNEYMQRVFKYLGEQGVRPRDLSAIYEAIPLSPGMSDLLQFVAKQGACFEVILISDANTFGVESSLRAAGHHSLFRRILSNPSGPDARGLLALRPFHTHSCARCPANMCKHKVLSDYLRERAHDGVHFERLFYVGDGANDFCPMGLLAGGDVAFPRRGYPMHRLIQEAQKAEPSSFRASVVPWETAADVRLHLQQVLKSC
# PABP1 MLLE inh = inhibitors of microRNA-mediated deadenylation, human PABP1 MLLE binding; AID 588489; 360,000 tested, 0.36% active; inhibition, % at 20 µM; GST-MLLE / FITC-PAM2 fluorescence polarization; in the data active = inhibition above about 35%, passing the limit was not always enough;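 also: plate controls were DMSO wells with GST-MLLE for no effect and wells lacking GST-MLLE protein for full effect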
# AI-2 QS mod = Vibrio harveyi AI-2 quorum sensing modulation; 300,000 tested, 0.4% active; Vibrio harveyi JMH597 AI-2 luminescence/OD600 ratio, 9 h; hits give low values; strain lacks LuxN and CqsS sensors; 0 = neutral-control median; activity change, % at 7.5 µM; in the data active = activity change below about -75%, passing the limit was not always enough; inconclusive = no clear call, values can overlap the other calls;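 also: luminescence divided by OD600 gain over 9 h not by final OD600 alone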
# PABP FP inh = PABP-poly(A) binding inhibition; PABP-poly(A) RNA binding, fluorescence polarization; 290,000 tested, 1% active; calls only at 35 µM;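 also: calls also rest on retests at 20 µM and on dose response follow-up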
# An asterisk follows results filed as active; i = inactive; ? = inconclusive; nt = no result shown; + = active, no number. Unless noted, no rule for the calls is given here.
SMILES,eIF4H FP inh,ABCB6 inh MLPCN,PHOSPHO1 inh,PABP1 MLLE inh,AI-2 QS mod,PABP FP inh
CCOC(=O)c1c(C)oc2c1c(C=NCCO)c(O)c1ccccc12,?,112,-37,52*,22,i
CCn1c2ccccc2c2cc(NC(=O)c3coc(=O)c(Br)c3)ccc21,105*,158,-6,104,16,i
CCCC(=O)Nc1sc(C(=O)OC)c(C)c1C(N)=O,2,157,77*,18,5,i
O=C(NC(=S)N1CCCC1)c1ccccc1F,nt,95,nt,44*,nt,nt
Fc1ccc(OCc2nc(-c3cccs3)no2)cc1,-4,97,45,11,-68,i
COc1ccc(NC(=O)C2(C)Cc3c(-c4ccc(N(C)C)cc4)ccnc3O2)cc1 (stereo not given),nt,94,nt,4,nt,nt
O=c1[nH][nH]c2c1[C@H](c1ccc(F)cc1)O[C@H](CCc1ccccc1)C2,nt,107,nt,nt,nt,nt
COc1cccc(-n2c(COc3ccc(C)cc3)nnc2SCC(N)=O)c1,-12,96,55,-107,14,i
COCCNc1nc(Nc2ccccc2Cl)c2sccc2n1,nt,97,nt,-2,nt,nt
Oc1c(Br)cc(/C=N/n2c(-c3ccccc3)n[nH]c2=S)c(Br)c1O,85*,nt,-28,nt,31,+
CCOC(=O)[C@]12CCCC=C1N(Cc1ccc3c(c1)OCO3)C(=O)[C@H](CC(=O)NCc1ccc(OC)c(OC)c1)C2,nt,102,nt,nt,nt,nt
CCOC(=O)CNC(=O)/C=C/c1ccc2c(c1)OCO2,-1,86,13,-4,17,i
O=C(N/N=C\c1cc(Br)c(Br)o1)c1cncc(Br)c1,-7,98,-4,11,-16,i
CCOCCCn1c(=N)c(S(=O)(=O)c2ccc(C)cc2)cc2c(=O)n3cc(C)ccc3nc21,?,100,0,40*,-3,i
O=C(OCC(=O)N1CCN(C(=O)c2ccco2)CC1)c1cc(-c2ccccc2)nc2ccccc12,-9,95,61*,-17,11,i
Cc1ccc(CNC(=O)/C=C/c2c(Cl)cccc2Cl)cc1,-4,99,-16,1,25,i
Cc1ccc(C)c(-n2c(-c3ccncc3)n[nH]c2=S)c1,-4,104,13,-15,2,i
CC(=O)Nc1cc(-c2nn(C)c(=O)c3ccccc23)ccc1N1CCOCC1,?,100,13,-7,10,+
COc1ccccc1C/C(N)=N/OC(=O)c1cccs1,-1,105,-1,4,21,i
Cc1cc(C(=O)N(C)Cc2ccc(Br)cc2)no1,-6,95,85*,-32,46,i
NC(Cc1ccc(F)cc1)c1csc(Nc2ccc(C(F)(F)F)cn2)n1 (stereo not given),nt,97,nt,-2,nt,nt
Cc1ccc(COn2c(-c3ccc(Cl)cc3)nc3ccc([N+](=O)[O-])cc32)cc1,9,91,17,24,19,i
O=C(Nc1nc2ccc([N+](=O)[O-])cc2s1)C1CCCO1 (stereo not given),-4,92,-9,15,-3,i
CC(=O)O[C@H]1[C@@H](O)[C@H](O)[C@H](Oc2c(O)c(C)c3c4c2[C@@H](C)CC[C@@H]4[C@@H](C)C[C@@H]3C=C(C)C)O[C@H]1C,nt,104,nt,4,nt,nt
CCOc1cccc(=O)c2c(C)oc(C)c12,-1,104,4,44*,-10,i
CCCCC(c1nc2ccccc2[nH]1)n1c(-c2ccccc2)nc2ccccc21 (stereo not given),nt,98,nt,3,nt,nt
COc1ccccc1NC(=O)C(=O)N/N=C/c1cccs1,-2,93,-4,-9,24,i
O=C(NC(=S)Nc1nc(-c2ccccc2)cs1)c1cncc(Br)c1,-12,91,24,45*,16,i
COc1cc(NC(=O)c2noc(C)c2[N+](=O)[O-])c(OC)cc1Cl,-9,102,64*,5,0,i
CCCN(CC(=O)Nc1ccc(C(C)=O)cc1)CC(=O)Nc1ccccc1C,?,100,8,-21,24,+
